Experimental findings from PubChem BioAssay AID1851 (National Center for Advancing Translational Sciences (NCATS), 2009) are described below.

Hit rate of the full screen: of about 16,000 compounds, about 5,700 (36%) were called active. Roughly 24% stayed inconclusive and do not appear here. Calls come from the whole dose curve; as a rule, active = well fitted curve in the direction sought with a large enough effect; inconclusive = small, poorly fitted or top-dose-only effect, or effect the other way; inactive = no such curve, though single readings can be large or run the other way. The list shows a part of the results.

Usually AC50 stands for the concentration at which the activity in the assay is half-maximal.
% is set by controls: 0 for no effect and ±100 for the full control effect.

The target in the experiment is Cytochrome P450 1A2 (Homo sapiens) (UniProt P05177). The experiment can be described thus: Cytochrome panel assay with activity outcomes. As to conditions: recombinant CYP, pro-luciferin dealkylation, luminescence, p450-cyp1a2; series mostly up to 57.1 µM; activity, negative = inhibition: at the top concentration.
Chain of Cytochrome P450 1A2 (Homo sapiens) (P05177 whole entry, looked up): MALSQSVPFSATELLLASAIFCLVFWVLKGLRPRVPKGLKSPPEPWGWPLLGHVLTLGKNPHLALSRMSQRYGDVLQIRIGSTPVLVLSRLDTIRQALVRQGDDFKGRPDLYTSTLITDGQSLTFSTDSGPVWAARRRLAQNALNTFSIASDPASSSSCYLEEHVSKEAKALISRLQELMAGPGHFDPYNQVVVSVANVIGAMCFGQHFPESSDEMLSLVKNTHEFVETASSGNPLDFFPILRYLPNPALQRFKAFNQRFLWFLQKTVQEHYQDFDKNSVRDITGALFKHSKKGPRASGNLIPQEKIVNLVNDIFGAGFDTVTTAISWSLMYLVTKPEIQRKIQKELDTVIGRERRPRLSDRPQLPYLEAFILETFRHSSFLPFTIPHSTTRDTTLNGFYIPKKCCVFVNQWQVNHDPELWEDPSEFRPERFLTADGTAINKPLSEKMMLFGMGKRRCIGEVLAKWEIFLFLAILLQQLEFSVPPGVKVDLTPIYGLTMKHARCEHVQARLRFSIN
In the case of `O=C(CSc1nnc(CNc2ccc(F)cc2)o1)OC1CCCCC1`, the AC50 was 25.1 µM (active).

Consider `Cc1cc(NC(=O)CSc2nnc(-c3ccccc3)n2Cc2ccco2)no1`, for which the “activity, negative = inhibition” value is -10.2% (inactive).

For the compound `Cc1ccc(C(c2nnnn2C2CCCC2)N2CCN3CCCC3C2)cc1` (stereo not drawn), the “activity, negative = inhibition” value is 1.2% (inactive).

As for `Cc1ccccc1C(=O)c1c[nH]c(C(=O)NCc2cccs2)c1`, the AC50 is 10 µM (active).

In the case of `c1csc(CNCCCN2CCOCC2)c1`, the “activity, negative = inhibition” value was -8.37% (inactive).

In the case of `COc1cc(C)ccc1OCCOc1cc(C)ccc1Cl`, the “activity, negative = inhibition” value is -29.1% (inactive).

Turning to `NS(=O)(=O)c1ccc(N=C2C(=O)Nc3ccccc32)cc1`, the activity, negative = inhibition was -12.7% [at 2.29 µM] (inactive).

With `Cc1cc(C)c(NC(=O)CS(=O)CC(=O)NCCCc2ccccc2)c(C)c1` (stereo not drawn), the “activity, negative = inhibition” value was 0.118% (inactive).

Take `COCCNc1nc(-c2ccccc2OC)nc2ccccc12`: the AC50 was 0.794 µM (active).

Turning to `COCC(=O)N1CCC2(CCN(Cc3ccccc3OC)CC2)CC1`, the “activity, negative = inhibition” value was 13.3% (inactive).

On to `COc1ccccc1CN1CCC2(CC1)CCN(S(=O)(=O)c1ccccc1)CC2`, for which the “activity, negative = inhibition” value is -1.13% (inactive).

Consider `NC(=O)c1ccc[n+](CC(=O)OCCC23CC4CC(CC(C4)C2)C3)c1`, for which the “activity, negative = inhibition” value is 2.04% (inactive).

Take `COc1ccc2[nH]cc(CCNc3nc(-c4ccoc4)nc4ccccc34)c2c1`: the AC50 is 0.398 µM (active).

With `COCCNc1ccnc(-c2ccccc2CN(C)C)n1`, the AC50 was 5.01 µM (active).

Take `CN(Cc1ccco1)c1cc(-c2ccoc2)ncn1`: the “activity, negative = inhibition” value is -19.3% (inactive).

Take `C[C@@H]1Cc2ccccc2N1NC(=O)c1ccc(Cl)c(S(N)=O)c1` (stereo partly drawn): the activity, negative = inhibition was -11.4% [at 25.6 µM] (inactive).

On to `Nc1ccccc1C(=O)/C=C\c1ccc2c(c1)OCO2`, for which the “activity, negative = inhibition” value is -4.77% [at 11.4 µM] (inactive).

For `COc1ccccc1CCn1c(=O)c(-c2ccc(Cl)cc2)nc2cncnc21`, the AC50 is 0.631 µM (active).

Consider `COc1cccc(-c2cc(C(F)(F)F)nc(N3CCCCC3)n2)c1`, for which the AC50 is 1 µM (active).

Turning to `O=C(c1ccco1)N1CCN(C(=O)c2nn3cccnc3c2Cl)CC1`, the “activity, negative = inhibition” value is 12.2% (inactive).

For the compound `C#CCSc1nnc(-c2cc3c(C(F)(F)F)nn(C)c3s2)n1C`, the AC50 was 1.12 µM (active).

For the compound `COC(=O)[C@H](Cc1ccccc1)NC(=O)[C@@H](C)CO`, the activity, negative = inhibition is -9.35% [at 11.4 µM] (inactive).

`COc1ccc(N2C(=O)NC3CC2(C)Oc2ccccc23)cc1OC` (stereo not drawn): the “activity, negative = inhibition” value was -28.6% (inactive).

As to `CN(C)C(=O)c1ccc(-c2ccc3ncnc(NCc4cccs4)c3c2)cc1`, the AC50 was 15.8 µM (active).

On to `COc1nc(Oc2ccc(/C=N/O)cc2)nc(N(C)C)n1`, for which the AC50 was 0.447 µM (active).

Regarding `CCN(CC)C(=O)c1sc2[nH]c(=S)n(-c3ccccc3)c(=O)c2c1C`, the “activity, negative = inhibition” value is 11.3% (inactive).

Turning to `COc1cccc(-c2cncnc2NCc2cccs2)c1`, the AC50 was 1.26 µM (active).

In the case of `CCN(CC)c1cc(C)c2cc(NC(=O)CNC(C)=O)ccc2n1`, the “activity, negative = inhibition” value is -11.9% (inactive).

Take `C=CCn1c(SCC(=O)N2CCc3ccccc3C2)nc2ccccc2c1=O`: the AC50 was 8.91 µM (active).

As to `O=C(NCc1ccc2c(c1)OCO2)C1CC(c2cccc(Br)c2)=NO1` (stereo not drawn), the AC50 was 2 µM (active).

As for `O=C1Oc2ccccc2C2(O)C3CCCCCC3C12` (stereo not drawn), the “activity, negative = inhibition” value was -3.13% (inactive).

Take `CCN(CC)CCNC(=O)c1ccc(NC(C)=O)cc1`: the “activity, negative = inhibition” value was -7.76% (inactive).

With `CCNS(=O)(=O)c1ccc(NS(C)(=O)=O)cc1`, the “activity, negative = inhibition” value is -6.6% (inactive).

Consider `COc1ccccc1CN1CCCC2(CCN(C(=O)c3ccco3)CC2)C1`, for which the “activity, negative = inhibition” value is -20.3% (inactive).

On to `Cc1ccc2ncc([N+](=O)[O-])n2c1`, for which the AC50 was 6.31 µM (active).

For the compound `COc1ccccc1CNc1nc(-c2ccccc2CN(C)C)nc2ccccc12`, the AC50 was 0.794 µM (active).

Regarding `CCO[P@]1(=O)OC[C@@H]2O[C@H](n3cnc4c(N)ncnc43)[C@H](O)[C@@H]2O1`, the activity, negative = inhibition is -15.6% [at 2.29 µM] (inactive).

As to `COc1ccc(-c2cc(C(F)(F)F)n3nc(C(=O)N4CCCCC4)cc3n2)cc1`, the AC50 is 15.8 µM (active).

Consider `Cc1[nH]c2ccccc2c1-c1cc(-c2cc(-c3c(C)[nH]c4ccccc34)on2)no1`, for which the concentration at half-maximal activity (AC50) is 0.398 µM (active).

`Cc1ccc(/C=C/C(=O)NC(=S)Nc2ccccc2C(=O)NC2CCCCC2)cc1`: the “activity, negative = inhibition” value is -16.9% (inactive).

Take `CC(=O)OC[C@@H]1O[C@H](C/C=N\OCC[C@H]2C=C[C@H](OC(C)=O)[C@@H](COC(C)=O)O2)C=C[C@@H]1OC(C)=O`: the activity, negative = inhibition is -12.9% [at 11.4 µM] (inactive).

For `COc1ccc(COC(=O)N/N=C2/C[C@@H](O)[C@@H](O)[C@@H]3[C@@H]4C(=O)N(C(C)(C)C)C(=O)[C@H]4CC[C@H]23)cc1`, the “activity, negative = inhibition” value is -10.2% [at 11.4 µM] (inactive).

In the case of `COC(=O)Cn1nc(-c2ccccc2)n(-c2ccccc2)c1=S`, the AC50 is 15.8 µM (active).

Take `CC(=O)Nc1nnc(CCN2CCCCC2)s1`: the “activity, negative = inhibition” value is 25.3% (inactive).

`O=C(O)c1cc(=O)[nH]c(=S)[nH]1`: the activity, negative = inhibition is -10.7% [at 2.29 µM] (inactive).

In the case of `COC(=O)c1ccccc1NC(=O)c1cc2nc(C3CC3)cc(C(F)(F)F)n2n1`, the AC50 was 1.58 µM (active).

On to `CN(C)C(=O)CCc1nc(-c2ccc(C(C)(C)C)cc2)no1`, for which the AC50 is 6.31 µM (active).

In the case of `CC1Cc2ccccc2N1C(=O)CN1C(=O)COc2ccccc21` (stereo not drawn), the “activity, negative = inhibition” value was -14.8% (inactive).

Regarding `CCOC(=O)C[C@@H](C(=O)OCC)[C@@H]1CCCCC1=O`, the activity, negative = inhibition is -6.2% [at 11.4 µM] (inactive).

As to `CC(=O)OC[C@@H]1O[C@@H](O/N=C2/C[C@@H](O)[C@@H](O)[C@@H]3[C@@H]4C(=O)N(Cc5ccccc5)C(=O)[C@H]4CC[C@@H]23)[C@H](OC(C)=O)[C@H](OC(C)=O)[C@@H]1OC(C)=O`, the activity, negative = inhibition was -3.54% [at 11.4 µM] (inactive).

With `Cc1nc(S(=O)(=O)N(C)c2ccccc2)c(C#N)c(C)c1Cl`, the AC50 is 15.8 µM (active).

In the case of `OCCCSCCO`, the activity, negative = inhibition is -19.1% [at 2.29 µM] (inactive).

Regarding `CS(=O)(=O)Nc1cccc(-c2ccc3ncnc(Nc4ccccc4)c3c2)c1`, the AC50 is 1 µM (active).

Consider `COc1ccc(NC(=O)OC(C)C)cc1`, for which the AC50 is 11.2 µM (active).

As to `COCCNc1nc(-c2ccccc2C)nc2ccccc12`, the concentration at half-maximal activity (AC50) is 1.26 µM (active).

Consider `COCCNc1nc(-c2ccccc2C(F)(F)F)nc2ccccc12`, for which the AC50 was 1.26 µM (active).

Take `Cc1cnc(CNc2ccnc(-c3ccoc3)n2)cn1`: the AC50 was 12.6 µM (active).

On to `COCCNc1nc(-c2ccccc2Cl)nc2ccccc12`, for which the AC50 is 0.126 µM (active).

As for `Cc1nc2c(c(-c3ccccc3)c1C#N)C(=O)c1ccccc1-2`, the AC50 was 0.2 µM (active).

For `Cc1ccc(NNS(=O)(=O)c2ccc(C)cc2)cc1`, the AC50 is 2.82 µM (active).

In the case of `CC(C)Oc1ccc2c(=O)c3cc(C(=O)O)ccc3oc2c1`, the “activity, negative = inhibition” value is -20.5% (inactive).

Consider `Cc1nc2cccc([N+](=O)[O-])c2n1CCCN(C)C`, for which the activity, negative = inhibition was -16.9% [at 11.4 µM] (inactive).

For `CCOC(=O)C1CCCN(S(=O)(=O)c2ccccc2)C1` (stereo not drawn), the “activity, negative = inhibition” value was -11.5% (inactive).
